Structures are written as SMILES. “And” between values parts separate entries of the source, which are not always exact repeats. Equal entries are not always repeated. Compounds without any hit were thinned out: in the full panel of roughly 83,000, 20% have a hit.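 Activity criterion: percent growth below 10, measured after cells in 96-well plates were exposed to a single compound concentration for 48 hours.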 The source made the active and inactive calls.

The subject of this assay is HCT-15 colon. Description: NCI-60 one-dose screen, 48 h (100 = growth as untreated, 0 = no growth, -100 = all killed). The conditions noted are these: 10 µM. How it is done:
Growth inhibition of the HCT-15 human tumor cell line is measured as a screen for anti-cancer activity. Cells are grown in 96 well plates and exposed to the test compound for 48 hours. Compounds are tested at a single concentration, which is 10^-5 M for most compounds. The reported endpoint is percent growth (GI% or GIPRCNT), where numbers from 0 - 100% represent growth inhibition, and numbers from -100% - 0 represent cell death. For example, a value of 40 represents 60% growth inhibition. A value of 0 means no net growth occurred over the course of the experiment. A value of -40 indicates 40% of cells at the beginning of the experiment died by the end of the experiment. A value of -100 means all cells are dead at the end of the experiment.
NCI-60 Human Tumor Cell Lines Screen was performed using the standard one-dose NCI protocol, which is described in more detail at https://dtp.cancer.gov/discovery_development/nci-60/default.htm.
Compounds with GIPRCNT values below 10 were considered active. Activity score was based on GIPRCNT using the following formula: […]
Score is 0 for GIPRCNT values of 100 or above, 50 for GIPRCNT values of 0, and 100 for GIPRCNT values of -100.
With `COC1CC2C=C(C)/C=C/C=C/C(=O)NC(c3ccccc3)C/C=C/CCC(O)CC(=O)C2=C1O` (stereo not given), the growth is -85.2% (active).
For `C=NCC#N`, the growth was 94.2% (inactive) and 107% (inactive).
As to `CN(C)CC1(N)C(=O)NC(=O)NC1=O`, the growth was 102% (inactive).
Take `COc1cc(/C=C/[N+](=O)[O-])cc(Br)c1OC`: the growth was 7.99% (active).
With `COC12C(COC(N)=O)C3=C(C(=O)C(C)=C(N)C3=O)N1CC1C2N1C` (stereo not given) the figure was 33.2% (inactive); with `CC(C)C1(NC(=O)C2CC3c4cccc5[nH]cc(c45)CC3N(C)C2)OC2(O)C3CCCN3C(=O)C(Cc3ccccc3)N2C1=O` (stereo not given), 89.3% (inactive).
With `CC(=O)[O][Hg][c]1c(C)c(C)cc(C)c1C` the figure was -39.6% (active); with `COC12c3c(C)cc(O)c4c(=O)occ(c34)C(=O)C1C13COC(=O)c4c(O)cc(C)c(c41)C(=O)C2C3OC(C)=O` (stereo not given), 100% (inactive).
In the case of `NC(Cc1ccccc1)c1ccccc1` (stereo not given), the growth is 110% (inactive) and 97.8% (inactive).
Take `O=[P+](O)c1ccccc1`: the growth is 108% (inactive).
The same measure for `Cc1cc(C)c(C[N+](C)(C)C)c(C)c1C`: 7.64% (active); for `COc1cc2c(c(OC)c1OC)-c1ccc(O)c(=O)cc1[C@@H](NC(C)=O)CC2`: 38.3% (inactive).
On to `O=C(CBr)Nc1ccc(Cl)cc1`, for which the growth is 17.6% (inactive).
Turning to `N#CCc1ccccc1`, the growth was 102% (inactive).
As for `C/C(=C\c1ccc(Cl)c(Cl)c1)[N+](=O)[O-]`, the growth was -66.8% (active) and 101% (inactive).
As to `C=C1C(=O)O[C@@H]2C[C@@H](C)[C@@H]3C=CC(=O)[C@@]3(C)[C@@H](O)[C@H]12`, the growth was -83.7% (active).
The same measure for `O=[N+]([O-])/C=C/c1ccc(Cl)cc1[N+](=O)[O-]`: -37.1% (active).
`O=[N+]([O-])/C=C/c1ccc([N+](=O)[O-])cc1`: the growth was -30.1% (active) and 12.6% (inactive).
As to `O=C(O)c1cc(Cc2ccc(O)c(C(=O)O)c2)ccc1O` (tested in a mixture with another compound), the growth was 49.4% (inactive).
With `COC(C(=O)C(O)C(C)O)C1Cc2cc3cc(OC4CC(OC(C)=O)C(OC5CC(O)C(OC)C(C)O5)C(C)O4)cc(O)c3c(O)c2C(=O)C1OC1CC(OC2CC(OC3CC(C)(O)C(OC(=O)C(C)C)C(C)O3)C(O)C(C)O2)C(O)C(C)O1` (stereo not given) the figure was 25.1% (inactive); with `CC(Cc1ccc2c(c1)OCO2)NN` (stereo not given), 102% (inactive).
Take `C/C1=C\[C@H](C)C[C@H](C)OC(=O)C[C@H](c2ccc(O)cc2)NC(=O)[C@@H](Cc2c(Br)[nH]c3ccccc23)N(C)C(=O)[C@H](C)NC(=O)[C@@H](C)C1`: the growth was -38.1% (active).
Regarding `C[CH2][Hg][S]c1ccccc1C(=O)O`, the growth is -84.7% (active).
Regarding `O=C(CBr)Nc1ccccc1`, the growth was 55.6% (inactive).
With `COc1cc([N+](=O)[O-])c2ncccc2c1[N+](=O)[O-]` the figure was 68.9% (inactive); with `O=[N+]([O-])/C=C\c1ccc2c(c1)OCO2`, 78.4% (inactive); with `NC(=O)c1cc([N+](=O)[O-])c(Cl)c([N+](=O)[O-])c1`, 45.5% (inactive).
The same measure for `NNc1ccccc1`: 82.3% (inactive); for `CC(C)c1cc([N+](=O)[O-])cc([N+](=O)[O-])c1O`: 108% (inactive); for `[Cl][Sn]([c]1ccccc1)([c]1ccccc1)[c]1ccccc1`: -87% (active).
As to `COC(=O)C1C(O)C(C)C(O)C(C)/C=C\C=C(C)C(=O)Nc2c(C)c(OC(C)=O)c3c(c2O)C(=O)C(C)=C2OCOC(=C23)C(C)=CC(C)(O)C(O)C(C)C1O` (stereo not given), the growth is 43.8% (inactive).
With `O=[N+]([O-])c1ccc(N2CCOCC2)c2c1no[n+]2[O-]` the figure was -19.3% (active); with `COc1cc(/C=C/[N+](=O)[O-])cc(OC)c1OC`, -9.12% (active); with `[O-][n+]1ccccc1S`, 32.8% (inactive).
Take `CCCCCCCC[N+]12CN3CN(CN(C3)C1)C2`: the growth is 96.7% (inactive).
In the case of `COc1cc2c(cc1OC)C13CCN4CC5=CCOC6CC(=O)N2C1C6C5CC43` (stereo not given), the growth was 103% (inactive) and 109% (inactive).
Regarding `[Cl][Hg][c]1ccc2ccccc2c1`, the growth is -72.3% (active).
The same measure for `COc1ccc(/C=C\[N+](=O)[O-])cc1OC`: 53.9% (inactive) and 17.4% (inactive).
With `CC/C(=C/c1ccc(OC)cc1OC)[N+](=O)[O-]` the figure was -35.9% (active); with `O=C(CCl)Nc1ccc(Cl)cc1`, 37.2% (inactive).

The record behind these values is PubChem BioAssay (NCI).
